Experimental data as given in PubChem BioAssay (Tox21).
“And” between values parts separate entries of the source, which are not always exact repeats. Equal entries are not always repeated. Results filed as inconclusive are left out. Where a call stands in place of a potency, no number is given. The source holds several records for some structures; these can differ, active in one and inactive in another. The source made the active and inactive calls. Unless noted, the call rests on the fitted dose curve.

Columns and labels:
[1] = Nuclear factor erythroid 2-related factor 2/antioxidant responsive element (Nrf2/ARE) small molecule agonists: qHTS cell viability counter screen in human keratinocytes (AID 1919968; active means well fitted curve in the direction sought with a large enough effect in the repeat runs; an effect the other way counts as inactive or inconclusive; further: nearly all actives have a fitted effect of over 55% in size; further: potency means the concentration at half of the fitted maximal effect)
Method in brief: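 Cells of the KeratinoSens line were plated at 1,500 per well and left for 5 h before compound transfer from DMSO stocks. After a 23 h incubation (37 C, 5% CO2), CellTiter-Fluor was added. Signal was taken as fluorescence intensity 1 h later.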

[2] = Nuclear factor erythroid 2-related factor 2/antioxidant responsive element (Nrf2/ARE) small molecule agonists: luciferase reporter gene qHTS assay in human keratinocytes (AID 1919969); further: nearly all actives have a fitted effect of over 35% in size
[3] = biological target: Gonadotropin-releasing hormone receptor (Homo sapiens) (UniProt P30968); assay: Human gonadotropin-releasing hormone receptor (GnRHR) small molecule agonists, calcium flux assay in GnRHR-HEK293 cells (AID 1920063); further: nearly all actives have a fitted effect of over 35% in size
Sequence of Gonadotropin-releasing hormone receptor (Homo sapiens) (P30968 whole entry, looked up): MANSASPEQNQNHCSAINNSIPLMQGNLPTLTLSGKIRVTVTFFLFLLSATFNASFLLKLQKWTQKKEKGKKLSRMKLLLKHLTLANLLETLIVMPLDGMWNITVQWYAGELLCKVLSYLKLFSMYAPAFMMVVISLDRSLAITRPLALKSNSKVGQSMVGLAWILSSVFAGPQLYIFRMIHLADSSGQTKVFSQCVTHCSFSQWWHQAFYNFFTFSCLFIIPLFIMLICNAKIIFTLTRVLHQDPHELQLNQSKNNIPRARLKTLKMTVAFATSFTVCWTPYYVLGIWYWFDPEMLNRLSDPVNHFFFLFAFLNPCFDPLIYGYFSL
Method in brief: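 Compounds dissolved in DMSO are pin-transferred onto dye-loaded GnRHR-HEK293 cells, which were seeded 18 h before at 37 C/5% CO2. Calcium signal is read as fluorescence intensity at 1 s intervals for 3 min.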

[4] = biological target: KiSS-1 receptor (Homo sapiens) (UniProt Q969F8); assay: Human kisspeptin (KISS1R) small molecule agonists, calcium flux assay in KISS1R-HEK293 cells (AID 1920064; active means well fitted curve in the direction sought with a large enough effect in the repeat runs; an effect the other way counts as inactive or inconclusive)
Sequence of KiSS-1 receptor (Homo sapiens) (Q969F8 whole entry, looked up): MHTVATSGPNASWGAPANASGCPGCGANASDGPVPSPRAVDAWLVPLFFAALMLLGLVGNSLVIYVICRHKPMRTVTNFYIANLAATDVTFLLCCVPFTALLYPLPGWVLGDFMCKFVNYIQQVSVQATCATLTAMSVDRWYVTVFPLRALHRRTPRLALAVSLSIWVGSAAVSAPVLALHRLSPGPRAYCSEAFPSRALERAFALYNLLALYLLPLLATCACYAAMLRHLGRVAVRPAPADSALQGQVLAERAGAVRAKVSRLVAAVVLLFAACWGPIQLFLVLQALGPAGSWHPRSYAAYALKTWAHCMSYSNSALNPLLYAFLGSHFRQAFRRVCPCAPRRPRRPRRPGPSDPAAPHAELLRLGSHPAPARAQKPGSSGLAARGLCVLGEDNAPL
Method in brief: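 Cell line: HEK293, stable human KISS1R. Dye loading 1 h at 37 C after 18 h culture. Read: kinetic fluorescence, 480/540 nm, 3 min at 1 s intervals.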

[5] = G protein-coupled receptor (GPCR) small molecule agonists, calcium flux assay: HEK293 wild type cell line counter screen (AID 1920065)
Method in brief: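 Tox21 10K compounds, 15 concentrations each in triplicate, pin-transferred in DMSO onto dye-loaded cells; kinetic read at 480/540 nm for 3 min, 1 s intervals.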

[6] = p53 small molecule agonists, cell-based qHTS assay with rat liver microsomes (AID 1963578)
Method in brief: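 Fluorescence from a beta-lactamase reporter under a p53 response element was measured after cells had been incubated 16 h at 37 C with test compound and rat liver microsomes plus NADPH (0.5 mg/mL final each).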

[7] = p53 small molecule agonists, cell-based qHTS assay with human liver microsomes: qHTS cell viability counter screen (AID 1963579); further: nearly all actives have a fitted effect of over 45% in size; further: potency means the concentration at half of the fitted maximal effect
Method in brief: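 Seed p53RE-bla cells at 4,000 per well; incubate 5 h at 37 C; add compound, human liver microsomes and NADPH; incubate 16 h at 37 C; add CellTiter-Glo; after 30 min at room temperature, read luminescence.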

[8] = p53 small molecule agonists, cell-based qHTS assay with rat liver microsomes: qHTS cell viability counter screen (AID 1963580); further: nearly all actives have a fitted effect of over 45% in size; further: potency means the concentration at half of the fitted maximal effect
Method in brief: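 After the beta-lactamase ratio was read, CellTiter-Glo was added to the same wells and luminescence measured at 30 min; cells had been treated 16 h at 37 C with compounds, rat liver microsomes and NADPH (0.5 mg/mL final each).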

[9] = p53 small molecule agonists, cell-based qHTS assay: qHTS cell viability counter screen (AID 1963581); further: nearly all actives have a fitted effect of over 45% in size; further: potency means the concentration at half of the fitted maximal effect
Method in brief: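 ATP content measured by luminescence in HCT-116 p53RE-bla cells treated 16 h at 37 C, same wells as the reporter screen.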

[10] = biological target: 5-hydroxytryptamine receptor 2A (Homo sapiens) (UniProt P28223); assay: 5-hydroxytryptamine receptor 2A (HTR2A) small molecule antagonists, cell-based qHTS assay (AID 1963586); further: nearly all actives have a fitted effect of over 45% in size
Sequence of 5-hydroxytryptamine receptor 2A (Homo sapiens) (P28223 whole entry, looked up): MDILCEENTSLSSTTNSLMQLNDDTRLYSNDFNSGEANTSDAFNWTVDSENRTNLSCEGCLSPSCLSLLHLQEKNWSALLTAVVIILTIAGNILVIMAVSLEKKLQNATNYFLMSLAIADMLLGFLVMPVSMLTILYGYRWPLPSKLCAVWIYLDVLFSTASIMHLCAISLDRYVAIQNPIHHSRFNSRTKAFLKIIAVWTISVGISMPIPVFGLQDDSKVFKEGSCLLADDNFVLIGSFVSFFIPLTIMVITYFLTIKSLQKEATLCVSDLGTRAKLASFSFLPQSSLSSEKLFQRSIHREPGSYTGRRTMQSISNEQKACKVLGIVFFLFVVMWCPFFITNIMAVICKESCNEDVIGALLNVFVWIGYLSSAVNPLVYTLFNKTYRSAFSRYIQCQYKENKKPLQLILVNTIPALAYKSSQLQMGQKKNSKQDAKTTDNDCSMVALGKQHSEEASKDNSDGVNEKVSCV
Method in brief: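 CHO cells stably expressing human HTR2A were plated for 18 h at 37 C, then loaded with calcium dye for 1 h. Compounds were preincubated 5 min at room temperature before DOI (4 nM solution) was added. Kinetic fluorescence was read for 3 min.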

[11] = biological target: 5-hydroxytryptamine receptor 2A (Homo sapiens) (UniProt P28223); assay: 5-hydroxytryptamine receptor 2A (HTR2A) small molecule agonists, cell-based qHTS assay (AID 1963587); further: nearly all actives have a fitted effect of over 30% in size; further: potency means the concentration at half of the fitted maximal effect
Method in brief: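 CHO cells stably expressing human HTR2A, plated 18 h, loaded with calcium dye 1 h at 37 C. Agonist mode: compounds added and intracellular calcium fluorescence recorded kinetically for 2 min at 1 sec intervals.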

[12] = biological target: Muscarinic acetylcholine receptor M1 (Homo sapiens) (UniProt P11229); assay: Cholinergic receptor muscarinic 1 (CHRM1) small molecule antagonists, cell-based qHTS assay (AID 1963588); further: nearly all actives have a fitted effect of over 40% in size
Sequence of Muscarinic acetylcholine receptor M1 (Homo sapiens) (P11229 whole entry, looked up): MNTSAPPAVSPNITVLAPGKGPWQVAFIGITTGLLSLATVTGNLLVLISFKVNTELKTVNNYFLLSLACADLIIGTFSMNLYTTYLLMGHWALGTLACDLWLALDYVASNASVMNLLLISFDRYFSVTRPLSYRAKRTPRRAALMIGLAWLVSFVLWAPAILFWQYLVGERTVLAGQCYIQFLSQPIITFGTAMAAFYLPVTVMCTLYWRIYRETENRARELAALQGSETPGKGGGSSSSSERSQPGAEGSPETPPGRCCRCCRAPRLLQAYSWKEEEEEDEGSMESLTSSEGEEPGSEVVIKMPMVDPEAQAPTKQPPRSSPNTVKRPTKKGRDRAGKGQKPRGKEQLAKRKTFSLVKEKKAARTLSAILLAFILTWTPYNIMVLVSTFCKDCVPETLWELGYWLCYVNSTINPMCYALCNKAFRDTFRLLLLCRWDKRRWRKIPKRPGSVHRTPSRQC
Method in brief: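 Compounds were tested at 15 concentrations in three independent runs. Dye-loaded CHRM1-CHO cells were exposed 5 min at room temperature before stimulation by acetylcholine added at 50nM. Intracellular calcium was read kinetically on FDSS for 3 min.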

[13] = biological target: Muscarinic acetylcholine receptor M1 (Homo sapiens) (UniProt P11229); assay: Cholinergic receptor muscarinic 1 (CHRM1) small molecule agonists, cell-based qHTS assay (AID 1963589); further: nearly all actives have a fitted effect of over 35% in size
Method in brief: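 Homogeneous fluorescence calcium flux, agonist mode. Human M1-expressing CHO cells; compound dosed at 15 concentrations, three independent runs; signal sampled every 1 sec.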

[14] = cAMP Responsive Elements (CRE) small molecule agonists, cell-based qHTS assay (AID 1963590)
Method in brief: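 HEK 293T cells stably bearing CRE-bla were plated at 2,000 cells per well and rested 18 h. Compounds, positive controls or DMSO were added for 3 h at 37 C. LiveBLAzer B/G substrate was then loaded for 2 h at room temperature.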

[15] = cAMP Responsive Elements (CRE) small molecule antagonists, cell-based qHTS assay (AID 1963591; active means well fitted inhibition curve with a large enough effect in the signal ratio in the repeat runs, not every such curve was filed as active; the % refers to the signal ratio; further: potency means the concentration at half of the fitted maximal effect)
Method in brief: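 First, CRE-bla HEK293T cells settled 18 h at 37 C. Next, compound and 0.25 uM final NKH477 were applied for 3 h. Last, LiveBLAzer B/G substrate was loaded for 2 h at room temperature.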

[16] = biological target: Beta-2 adrenergic receptor (Homo sapiens) (UniProt P07550); assay: Adrenergic beta2 receptor (ADRB2) small molecule antagonists, cell-based qHTS assay (AID 1963592); further: nearly all actives have a fitted effect of over 50% in size; further: potency means the concentration at half of the fitted maximal effect
Sequence of Beta-2 adrenergic receptor (Homo sapiens) (P07550 whole entry, looked up): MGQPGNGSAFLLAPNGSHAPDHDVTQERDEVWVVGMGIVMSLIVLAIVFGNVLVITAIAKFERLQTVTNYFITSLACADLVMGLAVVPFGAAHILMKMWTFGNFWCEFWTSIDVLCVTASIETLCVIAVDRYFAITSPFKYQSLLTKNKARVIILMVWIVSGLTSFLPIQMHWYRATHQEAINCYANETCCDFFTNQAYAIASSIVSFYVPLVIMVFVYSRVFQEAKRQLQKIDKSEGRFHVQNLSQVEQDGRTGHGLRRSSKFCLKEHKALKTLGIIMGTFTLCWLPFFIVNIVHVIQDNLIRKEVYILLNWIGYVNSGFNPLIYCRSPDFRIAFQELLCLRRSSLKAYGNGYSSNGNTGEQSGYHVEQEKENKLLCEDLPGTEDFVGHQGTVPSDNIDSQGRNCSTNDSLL
Method in brief: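 Assay format: CHO-ADRB2 cells, 18-20hr seeding at 37C/5% CO2, then compound plus 1nM isoproterenol agonist mix for 0.5hr RT. Homogeneous time-resolved fluorescence cAMP detection after 1hr, expressed as 665/615 nm ratio.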

[17] = biological target: Beta-2 adrenergic receptor (Homo sapiens) (UniProt P07550); assay: Adrenergic beta2 receptor (ADRB2) small molecule agonists, cell-based qHTS assay (AID 1963593);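 further: CHO cells stably overexpressing human ADRB2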
Method in brief: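 CHO cells stably over-expressing ADRB2 were plated overnight at 37C, then dosed with compounds plus a stimulation mix containing 100uM IBMX and 25uM Ro-20-1724 for 0.5hr at room temperature. cAMP was measured by HTRF competition, 1hr.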

[18] = biological target: D(2) dopamine receptor (Homo sapiens) (UniProt P14416); assay: Dopamine D2 receptor (DRD2) small molecule agonists, cell-based qHTS assay (AID 1963594); further: nearly all actives have a fitted effect of over 35% in size
Sequence of D(2) dopamine receptor (Homo sapiens) (P14416 whole entry, looked up): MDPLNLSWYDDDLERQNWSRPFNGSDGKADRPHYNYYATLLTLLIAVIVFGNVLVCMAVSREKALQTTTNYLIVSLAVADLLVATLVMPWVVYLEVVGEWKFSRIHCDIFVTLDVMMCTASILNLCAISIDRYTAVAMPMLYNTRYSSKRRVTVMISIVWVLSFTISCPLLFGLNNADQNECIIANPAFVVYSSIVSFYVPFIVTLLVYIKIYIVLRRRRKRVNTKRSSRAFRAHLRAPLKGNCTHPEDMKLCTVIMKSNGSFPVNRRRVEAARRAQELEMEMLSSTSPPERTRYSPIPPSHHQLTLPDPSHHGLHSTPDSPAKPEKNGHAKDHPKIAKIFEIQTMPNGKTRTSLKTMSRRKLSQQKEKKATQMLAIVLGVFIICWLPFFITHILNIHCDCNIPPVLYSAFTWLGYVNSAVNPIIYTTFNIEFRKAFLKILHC
Method in brief: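 HEK293 cells stably expressing human DRD2, pre-treated with PDE inhibitor Ro20-1724 (0.1 mM final) and compound 10 min at room temperature, then stimulated with NKH477 (200nM […]) for 30 min. cAMP read by HTRF (665/620 nm).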

[19] = p53 small molecule agonists, cell-based qHTS assay (AID 1963582; active means well fitted activation curve with a large enough effect in the signal ratio in the repeat runs, not every such curve was filed as active; the % refers to the signal ratio)
Method in brief: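 16 h compound exposure (37 C) of p53 response element–bla cells, preceded by 5 h recovery at 37 C/5% CO2; read-out via LiveBLAzer B/G FRET substrate, 2 h RT, fluorescence intensity.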

[20] = biological target: D(2) dopamine receptor (Homo sapiens) (UniProt P14416); assay: Dopamine D2 receptor (DRD2) small molecule antagonists, cell-based qHTS assay (AID 1963595; active means well fitted inhibition curve with a large enough effect in the signal ratio in the repeat runs, with a control signal flat; the % refers to the signal ratio)
Method in brief: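 Stable D2 receptor HEK293 line, 24 h after seeding. Compound preincubated 10 min, then quinpirole (12 nM) with forskolin analogue NKH477 (200 nM), 30 min, room temperature. Detection by time-resolved FRET of cAMP.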

CCCCCCCCCCCCOC(=O)c1cc(O)c(O)c(O)c1
Potency [1]: 30.5 µM (active) and 27.3 µM (active) | Potency [2]: inactive | Potency [3]: inactive | Potency [4]: inactive | Potency [5]: inactive | Potency [6]: inactive | Potency [7]: 45.8 µM (active) | Potency [8]: 40.6 µM (active) | Potency [9]: 40.6 µM (active) and 40.8 µM (active) | Potency [10]: inactive | Potency [11]: 10.9 µM (active) and inactive | Potency [12]: inactive | Potency [13]: inactive | Potency [14]: inactive | Potency [15]: 21.6 µM (active) and 45.2 µM (active) | Potency [16]: inactive | Potency [17]: inactive | Potency [18]: inactive

C=C(C)C(=O)OCCOC(=O)C(=C)C
Potency [1]: inactive | Potency [2]: inactive | Potency [3]: inactive | Potency [4]: inactive | Potency [5]: inactive | Potency [6]: inactive | Potency [7]: inactive | Potency [8]: inactive | Potency [9]: inactive | Potency [19]: inactive | Potency [10]: inactive | Potency [11]: inactive | Potency [12]: inactive | Potency [13]: inactive | Potency [14]: inactive | Potency [15]: inactive | Potency [16]: inactive | Potency [18]: inactive | Potency [20]: inactive

CCCCC(CC)COC(=O)/C=C\C(=O)OCC(CC)CCCC (stereo not drawn)
Potency [1]: inactive | Potency [2]: inactive | Potency [3]: inactive | Potency [4]: inactive | Potency [5]: inactive | Potency [6]: inactive | Potency [7]: inactive | Potency [8]: inactive | Potency [9]: inactive | Potency [19]: inactive | Potency [10]: inactive | Potency [11]: inactive | Potency [12]: inactive | Potency [13]: inactive | Potency [14]: inactive | Potency [15]: inactive | Potency [16]: inactive | Potency [18]: inactive | Potency [20]: inactive

c1cc(-c2ccncc2)ccn1
Potency [1]: inactive | Potency [2]: inactive | Potency [3]: inactive | Potency [4]: inactive | Potency [5]: inactive | Potency [7]: inactive | Potency [9]: inactive | Potency [19]: inactive | Potency [11]: inactive | Potency [12]: inactive | Potency [13]: inactive | Potency [14]: inactive | Potency [15]: inactive | Potency [16]: inactive | Potency [17]: inactive | Potency [18]: inactive

COC(=O)[C@H]1[C@H]2C[C@@H]3c4[nH]c5cc(OC)ccc5c4CCN3C[C@H]2C[C@@H](OC(=O)c2cc(OC)c(OC)c(OC)c2)[C@@H]1OC
Potency [1]: 48.5 µM (active) and inactive | Potency [2]: inactive | Potency [3]: inactive | Potency [4]: inactive | Potency [5]: inactive | Potency [6]: inactive | Potency [7]: inactive | Potency [8]: inactive | Potency [9]: inactive | Potency [19]: inactive | Potency [16]: 54.4 µM (active) and 19.9 µM (active) and inactive | Potency [18]: inactive | Potency [20]: inactive

CC(C)CCCCCCCOC(=O)CCCCC(=O)OCCCCCCCC(C)C
Potency [1]: inactive | Potency [2]: inactive | Potency [3]: inactive | Potency [4]: inactive | Potency [5]: inactive | Potency [6]: inactive | Potency [7]: inactive | Potency [8]: inactive | Potency [9]: inactive | Potency [19]: inactive | Potency [10]: inactive | Potency [11]: inactive | Potency [12]: inactive | Potency [13]: inactive | Potency [14]: inactive | Potency [15]: inactive | Potency [16]: inactive | Potency [18]: inactive | Potency [20]: inactive

CC(O)CC(C)(C)O (stereo not drawn)
Potency [1]: inactive | Potency [2]: inactive | Potency [3]: inactive | Potency [4]: inactive | Potency [5]: inactive | Potency [7]: inactive | Potency [8]: inactive | Potency [19]: inactive | Potency [10]: inactive | Potency [12]: inactive | Potency [13]: inactive | Potency [15]: inactive | Potency [16]: inactive | Potency [17]: inactive | Potency [20]: inactive

CC(C)=CCC/C(C)=C/CO
Potency [1]: inactive | Potency [2]: inactive | Potency [3]: inactive | Potency [4]: inactive | Potency [5]: inactive | Potency [7]: inactive | Potency [8]: inactive | Potency [9]: inactive | Potency [19]: inactive | Potency [14]: inactive | Potency [15]: inactive | Potency [16]: inactive | Potency [18]: inactive | Potency [20]: inactive
